Measured values from paper PMC5540273 (PLoS ONE, 2017).

How the values were obtained:
Settings in all cases: concentration: 1 μM, replicates: in singlicate; n = 1
FGR = tested on: FGR
FLT1 = tested on: FLT1
FLT3-autoinhibited = tested on: FLT3-autoinhibited
FLT3 = tested on: FLT3
FLT4 = tested on: FLT4
FRK = tested on: FRK
FYN = tested on: FYN
GAK = tested on: GAK
GCN2(Kin.Dom.2,S808G) = tested on: T1, GCN2(Kin.Dom.2,S808G)
T1 construct: gene EIF2AK4

GRK1 = tested on: GRK1
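Also: KINOMEscan kinase panel screen.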

SMILES | %Inh (FGR) | %Inh (FLT1) | %Inh (FLT3-autoinhibited) | %Inh (FLT3) | %Inh (FLT4) | %Inh (FRK) | %Inh (FYN) | %Inh (GAK) | %Inh (GCN2(Kin.Dom.2,S808G)) | %Inh (GRK1)
Cl.NS(=O)(=O)c1cccc(Nc2cc(-c3ccc(F)cc3)n[nH]2)c1 [GW824645] | 0% | 0% | 77% | 88% | 0% | 0% | 0% | 0% | 0% | 23%
Cc1ccc(-c2ccc3c(ccc4sc5c(c43)NC[C@@H](C)N=C5N(C)C)n2)cn1 | 1% | 1% | 0% | 0% | 0% | 0% | 0% | 0% | 0% | 0%
CCn1c(-c2ccoc2)nc2cnccc21 [SB-733887] | 10% | 9% | 65% | 0% | 10% | 0% | 47% | 0% | 0% | 0%
COc1ccc(-c2coc3ccc(-c4nnc(SCc5cccc(C#N)c5)o4)cc23)cc1 | 0% | 0% | 10% | 13% | 0% | 0% | 5% | 12% | 0% | 9%
